# Target: T1, v3.1_PPR14 (Artificial Sequence)
# T1 chain: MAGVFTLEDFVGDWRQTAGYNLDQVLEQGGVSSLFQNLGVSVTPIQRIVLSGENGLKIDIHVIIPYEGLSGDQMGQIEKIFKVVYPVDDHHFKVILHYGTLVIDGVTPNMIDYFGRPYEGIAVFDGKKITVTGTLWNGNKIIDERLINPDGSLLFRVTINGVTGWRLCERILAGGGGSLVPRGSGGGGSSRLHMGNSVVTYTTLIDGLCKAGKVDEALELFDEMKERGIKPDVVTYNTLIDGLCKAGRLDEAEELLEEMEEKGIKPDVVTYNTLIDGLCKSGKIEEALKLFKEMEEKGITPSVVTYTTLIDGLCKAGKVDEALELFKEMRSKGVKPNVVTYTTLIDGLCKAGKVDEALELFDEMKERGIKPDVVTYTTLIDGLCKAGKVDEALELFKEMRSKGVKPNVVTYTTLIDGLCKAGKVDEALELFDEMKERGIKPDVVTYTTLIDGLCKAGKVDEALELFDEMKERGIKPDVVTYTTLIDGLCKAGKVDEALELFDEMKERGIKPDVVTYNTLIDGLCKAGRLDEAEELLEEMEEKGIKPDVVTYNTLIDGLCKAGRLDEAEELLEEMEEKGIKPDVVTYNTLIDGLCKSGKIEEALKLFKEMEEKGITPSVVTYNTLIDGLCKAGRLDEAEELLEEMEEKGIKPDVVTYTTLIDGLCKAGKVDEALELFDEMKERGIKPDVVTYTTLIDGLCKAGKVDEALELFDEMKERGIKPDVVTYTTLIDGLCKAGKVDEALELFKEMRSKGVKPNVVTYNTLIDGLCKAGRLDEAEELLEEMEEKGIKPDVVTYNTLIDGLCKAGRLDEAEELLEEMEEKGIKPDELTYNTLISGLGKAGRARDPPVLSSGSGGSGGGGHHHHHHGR
# Test: RPB-ELISA
# Conditions: tags: N-terminal luciferase, C-terminal 6xHis; label: 5'-biotin; ssRNA
# Method: RNA probes consisting of a designed 30-base sequence containing 18 bases of the target sequence and modified by biotinylation at the 5′ end (RNA_1, RNA_2, RNA_3, RNA_4, and RNA_5, SEQ ID NOS: 61 to 65) were synthesized (Grainer). To a streptavidin-coated plate (Thermo fisher), the 5′-end biotinylated RNA probes were added, reaction was allowed at room temperature for 30 minutes, and the plate was washed with a lysis buffer (20 mM Tris-HCl, pH 7.6, 150 mM NaCl, 5 mM MgCl₂, 0.5% NP-40, 1 mM DTT, 0.1% BSA). For background measurement, wells to which RNA was not added, but 100 μL of the lysis buffer, 1 μL of 100 mM DTT, and 1 μL of 40 unit/4 RNase inhibitor (Takara, 2313A) were added were also prepared. Then, 200 μL of a blocking buffer (20 mM Tris-HCl, pH 7.6, 150 mM NaCl, 5 mM MgCl₂, 0.5% NP-40, 1 mM DTT, 1% BSA) was added, and the plate surface was blocked at room temperature for 30 minutes. Then, 100 μL of E. coli lysate containing luciferase-fused PPR protein having a luminescence level of 1.5×10⁸ LU/μL was added to each well, and the binding reaction was allowed at room temperature for 30 minutes. The well was washed 5 times with 200 μL of a washing buffer (20 mM Tris-HCl, pH 7.6, 150 mM NaCl, 5 mM MgCl₂, 0.5% NP-40, 1 mM DTT). […] The background (luminescence signal value obtained with adding the PPR protein and without adding RNA) was subtracted from the luminescences of the samples to which a solution containing each RNA and PPR protein was added, and the obtained values were used as the binding powers between the PPR protein and RNA.
# By using the V3.1 motif, PPR proteins for the same 23 kinds of target sequences were similarly prepared (SEQ ID NOS: 411 to 433 for the nucleotide sequences, and SEQ ID NOS: 434 to 456 for the amino acid sequences), and bindings of all the combinations were analyzed by using RPB-ELISA. The experimental method was the same as that used in Example 3.
row,Sequence,binding signal [log2 luminescence]
1,GGUUAGAGAUACAGUGUG,22.5
2,GUGGGGGUGGUAGGAAAU,20.1

# — US20220289795, “EFFICIENT METHOD FOR PREPARING PPR PROTEIN AND USE OF THE SAME” (EditForce, Inc., published 2022)
